From ChEMBL document CHEMBL2218924, “A broad activity screen in support of a chemogenomic map for kinase signalling research and drug discovery” (Biochem J, 2013)

Target: Tyrosine-protein kinase ABL1 (Homo sapiens) (UniProt P00519)
Details: at 10 µM

Chain of Tyrosine-protein kinase ABL1 (Homo sapiens) (P00519 whole entry): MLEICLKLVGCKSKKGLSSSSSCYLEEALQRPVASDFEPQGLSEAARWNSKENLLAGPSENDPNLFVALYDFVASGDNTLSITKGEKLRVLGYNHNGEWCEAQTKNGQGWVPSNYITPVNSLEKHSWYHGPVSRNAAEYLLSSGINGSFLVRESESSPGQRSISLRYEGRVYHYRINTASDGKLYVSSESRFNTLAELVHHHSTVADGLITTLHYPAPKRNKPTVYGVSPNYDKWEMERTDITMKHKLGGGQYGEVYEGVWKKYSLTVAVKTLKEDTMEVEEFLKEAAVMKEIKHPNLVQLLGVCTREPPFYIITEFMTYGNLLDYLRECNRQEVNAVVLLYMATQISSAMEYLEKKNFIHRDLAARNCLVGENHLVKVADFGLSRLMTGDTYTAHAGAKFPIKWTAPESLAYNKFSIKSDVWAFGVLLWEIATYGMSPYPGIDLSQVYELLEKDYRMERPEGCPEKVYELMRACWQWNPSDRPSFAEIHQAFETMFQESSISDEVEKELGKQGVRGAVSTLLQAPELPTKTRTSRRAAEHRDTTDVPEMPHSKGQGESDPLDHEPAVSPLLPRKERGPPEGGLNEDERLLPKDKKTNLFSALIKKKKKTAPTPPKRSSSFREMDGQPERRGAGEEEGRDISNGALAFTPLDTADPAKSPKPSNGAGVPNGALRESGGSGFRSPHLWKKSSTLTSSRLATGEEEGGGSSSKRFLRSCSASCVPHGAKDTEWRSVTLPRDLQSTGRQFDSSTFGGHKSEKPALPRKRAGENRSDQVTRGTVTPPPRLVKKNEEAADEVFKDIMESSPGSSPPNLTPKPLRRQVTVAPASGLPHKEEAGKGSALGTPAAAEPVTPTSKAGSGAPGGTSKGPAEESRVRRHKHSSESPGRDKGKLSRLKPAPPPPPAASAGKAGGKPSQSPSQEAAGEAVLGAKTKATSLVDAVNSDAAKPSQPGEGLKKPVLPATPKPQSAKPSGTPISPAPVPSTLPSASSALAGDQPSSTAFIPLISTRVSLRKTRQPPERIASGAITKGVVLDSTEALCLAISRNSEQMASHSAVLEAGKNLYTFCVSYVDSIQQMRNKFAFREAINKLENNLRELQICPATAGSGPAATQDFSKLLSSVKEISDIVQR

| Structure (SMILES) | residual activity [%] |
| --- | --- |
| c1cc(-c2cnn3cc(-c4ccc(OCCN5CCCCC5)cc4)cnc23)ccn1 | -4 |
| COC(=O)[C@@]1(O)C[C@H]2O[C@]1(C)n1c3ccccc3c3c4c(c5c6ccccc6n2c5c31)C(=O)NC4 | 51 |
| O=C1c2ccccc2-c2nc3nnnn3nc21 | 112 |
| O=[N+]([O-])/C=C/c1ccc2c(c1)OCO2 | 86 |
| C[S+]([O-])c1ccc(-c2nc(-c3ccc(F)cc3)c(-c3ccncc3)[nH]2)cc1 (stereo not given) | 72 |
| CC(C)[C@H](CO)Nc1nc(Nc2cccc(Cl)c2)c2ncn(C(C)C)c2n1 | 14 |
| O=c1[nH]c2ccccc2n1C1CCN(Cc2ccc(-c3nc4cc5[nH]cnc5cc4nc3-c3ccccc3)cc2)CC1 | 137 |
| COc1cc(OC)c(/C=C2\C(=O)Nc3ccccc32)c(OC)c1 | 85 |
| CCn1cnc2c(Nc3cccc(Cl)c3)nc(N[C@@H]3CCCC[C@@H]3N)nc21 | 40 |
| CC(C)(C)c1cc(C=C(C#N)C#N)cc(Br)c1O | 4 |
| O=C1Nc2ccc3ncsc3c2/C1=C/c1c[nH]cn1 | 20 |
| COc1cc2ncnc(Nc3ccc(OCc4ccccc4)cc3)c2cc1OC | 111 |
| COc1ccc2c(c[n+](C)c3c4cc5c(cc4ccc23)OCO5)c1OC | 97 |

Target: Tyrosine-protein kinase ABL2 (Homo sapiens) (UniProt P42684)
Details: at 1 µM

Chain of Tyrosine-protein kinase ABL2 (Homo sapiens) (P42684 whole entry): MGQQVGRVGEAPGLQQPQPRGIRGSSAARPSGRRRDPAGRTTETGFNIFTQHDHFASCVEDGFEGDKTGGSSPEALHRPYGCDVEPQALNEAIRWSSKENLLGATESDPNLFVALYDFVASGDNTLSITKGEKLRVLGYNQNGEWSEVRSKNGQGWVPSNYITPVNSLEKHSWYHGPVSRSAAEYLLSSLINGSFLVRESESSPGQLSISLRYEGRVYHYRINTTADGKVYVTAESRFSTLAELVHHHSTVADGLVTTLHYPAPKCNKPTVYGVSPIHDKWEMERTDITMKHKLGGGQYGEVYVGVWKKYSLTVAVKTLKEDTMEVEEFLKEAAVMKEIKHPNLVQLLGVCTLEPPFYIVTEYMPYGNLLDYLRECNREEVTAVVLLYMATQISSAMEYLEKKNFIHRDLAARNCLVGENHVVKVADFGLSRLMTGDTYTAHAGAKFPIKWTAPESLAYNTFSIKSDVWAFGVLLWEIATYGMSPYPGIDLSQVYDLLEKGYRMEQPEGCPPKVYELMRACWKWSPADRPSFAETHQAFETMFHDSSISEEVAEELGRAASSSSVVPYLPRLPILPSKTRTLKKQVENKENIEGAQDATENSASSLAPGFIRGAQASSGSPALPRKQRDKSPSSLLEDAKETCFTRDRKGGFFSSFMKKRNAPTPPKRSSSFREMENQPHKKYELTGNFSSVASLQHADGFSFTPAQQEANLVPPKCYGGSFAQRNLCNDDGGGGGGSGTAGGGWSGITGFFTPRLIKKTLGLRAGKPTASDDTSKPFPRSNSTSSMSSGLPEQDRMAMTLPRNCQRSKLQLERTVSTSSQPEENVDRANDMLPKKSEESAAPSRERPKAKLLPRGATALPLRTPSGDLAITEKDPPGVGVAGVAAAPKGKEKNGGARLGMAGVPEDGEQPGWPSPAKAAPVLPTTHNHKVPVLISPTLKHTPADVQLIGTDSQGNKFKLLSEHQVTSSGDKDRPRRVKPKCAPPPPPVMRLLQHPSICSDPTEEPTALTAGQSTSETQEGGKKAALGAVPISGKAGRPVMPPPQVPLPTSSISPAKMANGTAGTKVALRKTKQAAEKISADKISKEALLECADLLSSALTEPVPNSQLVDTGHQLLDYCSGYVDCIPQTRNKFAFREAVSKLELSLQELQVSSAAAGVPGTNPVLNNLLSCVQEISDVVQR

| Structure (SMILES) | residual activity [%] |
| --- | --- |
| CCc1nc(-c2ccc(OC)cc2)[nH]c1-c1ccncc1 | 104 |
| c1cc(-c2cnn3cc(-c4ccc(OCCN5CCCCC5)cc4)cnc23)ccn1 | 12 |
| COC(=O)[C@@]1(O)C[C@H]2O[C@]1(C)n1c3ccccc3c3c4c(c5c6ccccc6n2c5c31)C(=O)NC4 | 79 |
| O=[N+]([O-])/C=C/c1ccc2c(c1)OCO2 | 104 |
| CC(C)[C@H](CO)Nc1nc(Nc2cccc(Cl)c2)c2ncn(C(C)C)c2n1 | 22 |
| O=c1[nH]c2ccccc2n1C1CCN(Cc2ccc(-c3nc4cc5[nH]cnc5cc4nc3-c3ccccc3)cc2)CC1 | 117 |
| COc1cc(OC)c(/C=C2\C(=O)Nc3ccccc32)c(OC)c1 | 123 |
| N/C(=N\[N+](=O)[O-])N/N=C\c1ccc(-c2cccc([N+](=O)[O-])c2)o1 | 96 |
| CCn1cnc2c(Nc3cccc(Cl)c3)nc(N[C@@H]3CCCC[C@@H]3N)nc21 | 62 |
| O=C1Nc2ccc3ncsc3c2/C1=C/c1c[nH]cn1 | 82 |
| COc1cc2ncnc(Nc3ccc(OCc4ccccc4)cc3)c2cc1OC | 103 |
| COc1ccc2c(c[n+](C)c3c4cc5c(cc4ccc23)OCO5)c1OC | 92 |

Target: Tyrosine-protein kinase ABL2 (Homo sapiens) (UniProt P42684)
Details: at 10 µM

| Structure (SMILES) | residual activity [%] |
| --- | --- |
| CCc1nc(-c2ccc(OC)cc2)[nH]c1-c1ccncc1 | 75 |
| c1cc(-c2cnn3cc(-c4ccc(OCCN5CCCCC5)cc4)cnc23)ccn1 | 1 |
| COC(=O)[C@@]1(O)C[C@H]2O[C@]1(C)n1c3ccccc3c3c4c(c5c6ccccc6n2c5c31)C(=O)NC4 | 35 |
| O=C1c2ccccc2-c2nc3nnnn3nc21 | 113 |
| O=[N+]([O-])/C=C/c1ccc2c(c1)OCO2 | 92 |
| C[S+]([O-])c1ccc(-c2nc(-c3ccc(F)cc3)c(-c3ccncc3)[nH]2)cc1 (stereo not given) | 55 |
| CC(C)[C@H](CO)Nc1nc(Nc2cccc(Cl)c2)c2ncn(C(C)C)c2n1 | 1 |
| O=c1[nH]c2ccccc2n1C1CCN(Cc2ccc(-c3nc4cc5[nH]cnc5cc4nc3-c3ccccc3)cc2)CC1 | 89 |
| COc1cc(OC)c(/C=C2\C(=O)Nc3ccccc32)c(OC)c1 | 77 |
| N/C(=N\[N+](=O)[O-])N/N=C\c1ccc(-c2cccc([N+](=O)[O-])c2)o1 | 83 |
| COc1ccc2c(c1)/C(=C/c1cnc[nH]1)C(=O)N2 | 47 |
| CCn1cnc2c(Nc3cccc(Cl)c3)nc(N[C@@H]3CCCC[C@@H]3N)nc21 | 13 |
| CC(C)(C)c1cc(C=C(C#N)C#N)cc(Br)c1O | 51 |
| O=C1Nc2ccc3ncsc3c2/C1=C/c1c[nH]cn1 | 33 |
| COc1cc2ncnc(Nc3ccc(OCc4ccccc4)cc3)c2cc1OC | 96 |
| COc1ccc2c(c[n+](C)c3c4cc5c(cc4ccc23)OCO5)c1OC | 82 |

Target: T1, Aurora kinase A (Homo sapiens) (UniProt O14965)
T1 sequence (whole entry): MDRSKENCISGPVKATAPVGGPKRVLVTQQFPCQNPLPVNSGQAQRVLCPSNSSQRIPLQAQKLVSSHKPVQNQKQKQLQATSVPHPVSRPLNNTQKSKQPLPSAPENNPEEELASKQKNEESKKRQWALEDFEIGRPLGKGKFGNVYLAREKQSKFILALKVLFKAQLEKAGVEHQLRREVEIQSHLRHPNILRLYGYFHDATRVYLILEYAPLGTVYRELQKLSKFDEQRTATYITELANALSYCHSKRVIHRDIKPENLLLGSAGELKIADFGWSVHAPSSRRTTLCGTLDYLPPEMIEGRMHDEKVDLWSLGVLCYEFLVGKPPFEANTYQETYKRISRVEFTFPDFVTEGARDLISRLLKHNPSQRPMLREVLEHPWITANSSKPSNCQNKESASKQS
Details: at 1 µM

| Structure (SMILES) | residual activity [%] |
| --- | --- |
| c1cc(-c2cnn3cc(-c4ccc(OCCN5CCCCC5)cc4)cnc23)ccn1 | 64 |
| COC(=O)[C@@]1(O)C[C@H]2O[C@]1(C)n1c3ccccc3c3c4c(c5c6ccccc6n2c5c31)C(=O)NC4 | 2 |
| O=C1c2ccccc2-c2nc3nnnn3nc21 | 71 |
| O=[N+]([O-])/C=C/c1ccc2c(c1)OCO2 | 99 |
| C[S+]([O-])c1ccc(-c2nc(-c3ccc(F)cc3)c(-c3ccncc3)[nH]2)cc1 (stereo not given) | 117 |
| O=C1NC(=O)c2c1c1c3ccccc3n3c1c1c2c2ccccc2n1C1CCC3O1 | 95 |
| O=c1[nH]c2ccccc2n1C1CCN(Cc2ccc(-c3nc4cc5[nH]cnc5cc4nc3-c3ccccc3)cc2)CC1 | 70 |
| COc1cc(OC)c(/C=C2\C(=O)Nc3ccccc32)c(OC)c1 | 107 |
| COc1ccc2c(c1)/C(=C/c1cnc[nH]1)C(=O)N2 | 42 |
| CCn1cnc2c(Nc3cccc(Cl)c3)nc(N[C@@H]3CCCC[C@@H]3N)nc21 | 85 |
| CC(C)(C)c1cc(C=C(C#N)C#N)cc(Br)c1O | 104 |
| O=C1Nc2ccc3ncsc3c2/C1=C/c1c[nH]cn1 | 0 |
| COc1cc2ncnc(Nc3ccc(OCc4ccccc4)cc3)c2cc1OC | 41 |
| COc1ccc2c(c[n+](C)c3c4cc5c(cc4ccc23)OCO5)c1OC | 83 |
